Here are results for 23 molecules from the supplement of paper PMC8387472.

Counter-ions that a name gives are not always drawn.

The subject of one assay is 24.0 GACCACAGCCCCCAGCAGGGGAGGCCCCCAGCAGGGGAGGCCCACACCTGCCCCAGCACCT
In words: fraction of microhomology deletions among edited reads; higher = more MH deletions. The settings on record: mESC; 2uM; 72 h treatment, harvest day 5.
With `CC(=O)O/N=C1\C(=O)N(Cc2cc(Cl)ccc2Cl)c2ccc(Cl)cc21`, the “fraction of microhomology deletions among edited reads” value is 0.696.
Still for that read-out and setting: under `Nc1cc(F)ccc1NC(=O)c1ccc(CNC(=O)/C=C/c2cccnc2)cc1` [Tucidinostat (Chidamide)] stands 0.571.
As to `Cc1cc(C)nc(SCC(=O)Nc2ncc(Cc3cccc4ccccc34)s2)n1`, the “fraction of microhomology deletions among edited reads” value was 0.552.
In the case of `CCCCOc1c(C(=O)c2c(F)cc(C)cc2F)c[nH]c2nncc1-2`, the “fraction of microhomology deletions among edited reads” value worked out at 0.705.

A further assay has as its system 6.0 (DMSO control at this site: 1-bp insertion 0.296, MH deletion 0.491, edited 0.076) ACGATTGGCCCCCACAAAGCGGACCAGCCAGCGTGCTAGGGAATAAGGCCAACTTGCACCC
The assay is described as above. The settings on record: mESC; 2uM; 72 h treatment, harvest day 5.
Consider `CCN1CCN(CC(=O)Nc2ccc(-c3cccc4c(=O)cc(N5CCOCC5)oc34)c3sc4ccccc4c23)CC1`, for which the “fraction of microhomology deletions among edited reads” value was 0.588.
As for `NC(=O)c1ccc2nc(-c3ccc(Oc4ccc(Cl)cc4)cc3)[nH]c2c1` [Chk 2 inhibitor II (BML-277)], the “fraction of microhomology deletions among edited reads” value was found to be 0.515.
On the same count and under the same terms, next, `CCc1c2c(nc3ccc(OC(=O)N4CCC(N5CCCCC5)CC4)cc13)-c1cc3c(c(=O)n1C2)COC(=O)[C@]3(O)CC` [Irinotecan HCl Trihydrate]: 0.571.
On the same count and under the same terms, next, `O=c1cc(N2CCOCC2)oc2c(-c3ccc4c(c3)OCCO4)csc12`: 0.568.
On the same count and under the same terms, under `O=C(c1cccc(Cl)c1F)N1CCN(Cc2cccc(Nc3nccs3)n2)CC1` stands 0.559; under `COc1ccccc1-c1cc(Nc2cccc(CS(N)(=O)=O)c2)ncn1`, 0.494.
For `CNc1ccc([N+](=O)[O-])c(Nc2ccc3[nH]ncc3c2)n1`, the “fraction of microhomology deletions among edited reads” value was determined as 0.551.
On to `O=C1Cc2c([nH]c3ccc(Br)cc23)-c2ccccc2N1` [Kenpaullone], for which the “fraction of microhomology deletions among edited reads” value worked out at 0.526.
The same measure, in the same setting: under `S=c1[nH]cnc2nc[nH]c12` [Mercaptopurine (6-MP)] stands 0.519; under `CC(=O)O/N=C1\C(=O)N(Cc2cc(Cl)ccc2Cl)c2ccc(Cl)cc21`, 0.51.
Same read-out and setting: under `Nc1cc(F)ccc1NC(=O)c1ccc(CNC(=O)/C=C/c2cccnc2)cc1` [Tucidinostat (Chidamide)] stands 0.502; under `Nc1nc2[nH]cc(CCc3ccc(C(=O)N[C@@H](CCC(=O)O)C(=O)O)cc3)c2c(=O)[nH]1` [Pemetrexed], 0.608.
Same read-out and setting: under `Cc1cc(C)nc(SCC(=O)Nc2ncc(Cc3cccc4ccccc34)s2)n1` stands 0.498; under `O=c1c(-c2ccc(O)cc2)coc2cc(O)cc(O)c12` [Genistein], 0.529; under `Cc1cccc(CC(=O)N2CCc3c2ccc(-c2cn(C)c4ncnc(N)c24)c3F)n1`, 0.501.
`CO[C@H]1/C=C/O[C@@]2(C)Oc3c(C)c(O)c4c(O)c(c(/C=N/N5CCN(C6CCCC6)CC5)c(O)c4c3C2=O)NC(=O)/C(C)=C\C=C\[C@H](C)[C@H](O)[C@@H](C)[C@@H](O)[C@@H](C)[C@H](OC(C)=O)[C@@H]1C` [Rifapentine]: the “fraction of microhomology deletions among edited reads” value turned out to be 0.538.
Take `S=c1nc[nH]c2nc[nH]c12` [6-Mercaptopurine (6-MP) Monohydrate]: the “fraction of microhomology deletions among edited reads” value came out at 0.429.
Turning to `Nc1ncnc2c1c(-c1cnc3[nH]ccc3c1)nn2C1CCCC1`, the “fraction of microhomology deletions among edited reads” value stood at 0.403.
`CC(C)(C#N)c1ccc(N2C(=O)OCc3cnc4ccc(-c5cnc6ccccc6c5)cc4c32)cc1`: the “fraction of microhomology deletions among edited reads” value was 0.53.
On the same count and under the same terms, next, `CCCCOc1c(C(=O)c2c(F)cc(C)cc2F)c[nH]c2nncc1-2`: 0.523.
The same measure, in the same setting: next, `C[C@@H]1CN(CC(=O)Nc2ccc3c(c2)Cc2cccc(-c4cc(=O)cc(N5CCOCC5)o4)c2S3)C[C@H](C)O1`: 0.331.
The same measure, in the same setting: next, `CCn1c(=O)c(-c2ccc(Cl)cc2Cl)cc2cnc(Nc3ccc(N4CCNCC4)c(F)c3)nc21`: 0.477.

Another assay deals with 24.0 GACCACAGCCCCCAGCAGGGGAGGCCCCCAGCAGGGGAGGCCCACACCTGCCCCAGCACCT
In words: fraction of 1-bp insertions among edited reads; higher = more 1-bp insertion outcomes. The settings on record: mESC; 2uM; 72 h treatment, harvest day 5.
For the molecule `CC(=O)O/N=C1\C(=O)N(Cc2cc(Cl)ccc2Cl)c2ccc(Cl)cc21`, the “fraction of 1-bp insertions among edited reads” value was 0.0444.
Turning to `Nc1cc(F)ccc1NC(=O)c1ccc(CNC(=O)/C=C/c2cccnc2)cc1` [Tucidinostat (Chidamide)], the “fraction of 1-bp insertions among edited reads” value is 0.103.
On the same count and under the same terms, next, `Cc1cc(C)nc(SCC(=O)Nc2ncc(Cc3cccc4ccccc34)s2)n1`: 0.105; `CCCCOc1c(C(=O)c2c(F)cc(C)cc2F)c[nH]c2nncc1-2`: 0.0164.

A further assay deals with 6.0 (DMSO control at this site: 1-bp insertion 0.296, MH deletion 0.491, edited 0.076) ACGATTGGCCCCCACAAAGCGGACCAGCCAGCGTGCTAGGGAATAAGGCCAACTTGCACCC
The assay is described as above. The conditions noted are these: mESC; 2uM; 72 h treatment, harvest day 5.
With `CCN1CCN(CC(=O)Nc2ccc(-c3cccc4c(=O)cc(N5CCOCC5)oc34)c3sc4ccccc4c23)CC1`, the “fraction of 1-bp insertions among edited reads” value was determined as 0.0821.
Still for that read-out and setting: next, `NC(=O)c1ccc2nc(-c3ccc(Oc4ccc(Cl)cc4)cc3)[nH]c2c1` [Chk 2 inhibitor II (BML-277)]: 0.278.
On to `CCc1c2c(nc3ccc(OC(=O)N4CCC(N5CCCCC5)CC4)cc13)-c1cc3c(c(=O)n1C2)COC(=O)[C@]3(O)CC` [Irinotecan HCl Trihydrate], for which the “fraction of 1-bp insertions among edited reads” value is 0.249.
Still for that read-out and setting: next, `O=c1cc(N2CCOCC2)oc2c(-c3ccc4c(c3)OCCO4)csc12`: 0.201; `O=C(c1cccc(Cl)c1F)N1CCN(Cc2cccc(Nc3nccs3)n2)CC1`: 0.193.
Same read-out and setting: under `COc1ccccc1-c1cc(Nc2cccc(CS(N)(=O)=O)c2)ncn1` stands 0.281; under `CNc1ccc([N+](=O)[O-])c(Nc2ccc3[nH]ncc3c2)n1`, 0.269.
As to `O=C1Cc2c([nH]c3ccc(Br)cc23)-c2ccccc2N1` [Kenpaullone], the “fraction of 1-bp insertions among edited reads” value was found to be 0.274.
On the same count and under the same terms, next, `S=c1[nH]cnc2nc[nH]c12` [Mercaptopurine (6-MP)]: 0.285; `CC(=O)O/N=C1\C(=O)N(Cc2cc(Cl)ccc2Cl)c2ccc(Cl)cc21`: 0.256; `Nc1cc(F)ccc1NC(=O)c1ccc(CNC(=O)/C=C/c2cccnc2)cc1` [Tucidinostat (Chidamide)]: 0.272.
On the same count and under the same terms, under `Nc1nc2[nH]cc(CCc3ccc(C(=O)N[C@@H](CCC(=O)O)C(=O)O)cc3)c2c(=O)[nH]1` [Pemetrexed] stands 0.152; under `Cc1cc(C)nc(SCC(=O)Nc2ncc(Cc3cccc4ccccc34)s2)n1`, 0.295; under `O=c1c(-c2ccc(O)cc2)coc2cc(O)cc(O)c12` [Genistein], 0.253.
Same read-out and setting: next, `Cc1cccc(CC(=O)N2CCc3c2ccc(-c2cn(C)c4ncnc(N)c24)c3F)n1`: 0.337; `CO[C@H]1/C=C/O[C@@]2(C)Oc3c(C)c(O)c4c(O)c(c(/C=N/N5CCN(C6CCCC6)CC5)c(O)c4c3C2=O)NC(=O)/C(C)=C\C=C\[C@H](C)[C@H](O)[C@@H](C)[C@@H](O)[C@@H](C)[C@H](OC(C)=O)[C@@H]1C` [Rifapentine]: 0.258; `S=c1nc[nH]c2nc[nH]c12` [6-Mercaptopurine (6-MP) Monohydrate]: 0.326.
On to `Nc1ncnc2c1c(-c1cnc3[nH]ccc3c1)nn2C1CCCC1`, for which the “fraction of 1-bp insertions among edited reads” value was 0.412.
For `Cc1ccc(C(=O)NCCCCCC(=O)Nc2ccccc2N)cc1`, the “fraction of 1-bp insertions among edited reads” value was found to be 0.292.
`CC(C)(C#N)c1ccc(N2C(=O)OCc3cnc4ccc(-c5cnc6ccccc6c5)cc4c32)cc1`: the “fraction of 1-bp insertions among edited reads” value came to 0.267.
As for `CCCCOc1c(C(=O)c2c(F)cc(C)cc2F)c[nH]c2nncc1-2`, the “fraction of 1-bp insertions among edited reads” value amounted to 0.258.
On to `C[C@@H]1CN(CC(=O)Nc2ccc3c(c2)Cc2cccc(-c4cc(=O)cc(N5CCOCC5)o4)c2S3)C[C@H](C)O1`, for which the “fraction of 1-bp insertions among edited reads” value came out at 0.475.
For the molecule `CCn1c(=O)c(-c2ccc(Cl)cc2Cl)cc2cnc(Nc3ccc(N4CCNCC4)c(F)c3)nc21`, the “fraction of 1-bp insertions among edited reads” value is 0.288.
